Here are results for six compounds from PubChem BioAssay.

In experiment [1] the test system is Plasmodium falciparum Sir2 (PF13_0152, Sir2A). Nature of the experiment: pfSir2 binders on small-molecule microarrays, primary screen, biochemical, small-molecule microarray, 635 nm fluorescence (AID 1098).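 Also: score merges spot fluorescence intensity with its signal-to-noise ratio.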 The following applies: small-molecule microarray binding, fluorescence 635 nm; higher = more signal.
Experiment [2] is described as follows: small-molecule microarray binders of probe aDKK1, primary screen, biochemical, biotinylated probe, 635/667 nm fluorescence (AID 1099).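 Also: score merges 667nm spot fluorescence with signal to noise across triplicate slides.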 The following applies: higher = more signal.
Experiment [3] can be described thus: small-molecule microarray binders of probe aCHRDL2, primary screen, biochemical, biotinylated probe, 635/667 nm fluorescence (AID 1100). Conditions: higher = more signal.
A short description of experiment [4]: splicing luciferase reporter signal modulators, primary screen, spliceosome inhibition project, cell-based, HEK293, splice +/- reporter (AID 1101).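 Also: HEK293 cells carrying a splicing-competent luciferase reporter gene; test concentration not given here.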 Conditions: luminescence, 24 h, higher = more signal, called active from +8 up or from −8 down. (In general: In a reporter assay the amount or activity of a reporter protein is the signal.)
The target of experiment [5] is Fibroblast growth factor 10 (Homo sapiens) (UniProt O15520). Nature of the experiment: FGF10 binders on small-molecule microarrays, primary screen, biochemical, small-molecule microarray, 635 nm fluorescence (AID 1102). Conditions: FGF10 binding, fluorescence 635 nm, higher = more signal.
The subject of experiment [6] is glycogen synthase kinase-3 (GSK3A per assay name; protocol says GSK3B). Kind of experiment: GSK3 binders on small-molecule microarrays, primary screen, biochemical, small-molecule microarray, 635 nm fluorescence, GSK3A (AID 1103). Also: the record names both GSK3A and GSK3B. Conditions: small-molecule microarray binding, fluorescence 635 nm; higher = more signal.
The target in experiment [7] is Epidermal growth factor receptor (Homo sapiens) (UniProt P00533). Nature of the experiment: EGFR binders on small-molecule microarrays, primary screen, biochemical, small-molecule microarray, 635 nm fluorescence (AID 1104).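 Also: score merges 667 nm emission intensity with spot signal to noise over triplicate slides.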 Conditions: EGFR binding, higher = more signal.
The target in experiment [8] is Follistatin-related protein 3 (Homo sapiens) (UniProt O95633). Kind of experiment: FSTL3 binders on small-molecule microarrays, primary screen, biochemical, small-molecule microarray, 635 nm fluorescence (AID 1105).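 Also: score merges emission near 667 nm and signal to noise per printed spot across three slides.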 Conditions: FSTL3 binding, higher = more signal.
The target of experiment [9] is Dickkopf-related protein 1 (Homo sapiens) (UniProt O94907). Kind of experiment: DKK1 binders on small-molecule microarrays, primary screen, biochemical, small-molecule microarray, 635 nm fluorescence scan (AID 1106).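 Also: score merges emission near 667 nm with signal to noise over three replicate slides.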 Conditions: DKK1 binding, higher = more signal.
Experiment [10] has as its system Inhibin beta A chain (activin A). Nature of the experiment: INHBA (activin A) binders on microarrays, primary screen, biochemical, small-molecule microarray, 635 nm fluorescence scan (AID 1107).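 Also: mouse activin A protein probed at 4.33 µg/mL on printed slides; score merges bound-protein fluorescence near 667 nm with spot signal-to-noise.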 The following applies: small-molecule microarray binding, higher = more signal.
The subject of experiment [11] is Human papillomavirus type 1a protein E7 (residues 44-93). Kind of experiment: HPV1a E7 fragment binders on microarrays, primary screen, biochemical, small-molecule microarray, residues 44-93, 635 nm fluorescence (AID 1108).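 Also: E7 fragment applied at 1 µg/mL in TBST for 1 h at 4 C; score combines spot fluorescence with its signal to noise ratio.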 Conditions: small-molecule microarray binding, fluorescence 635 nm; higher = more signal.
Experiment [12] in a line: modulators of HCV replicon luciferase signal, primary screen, HCV replication inhibitor project, Huh7 cells, luciferase reporter (AID 1109).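 Also: huh7 hepatoma cells harbouring a luciferase neomycin HCV replicon reporter; luciferase luminescence as measure of HCV replicon replication; test concentration not given here.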 The following applies: 48 h, higher = more signal. (In antiviral work, replicon cells carry a viral genome segment that copies itself.)
The target of experiment [13] is Left-right determination factor 2 (Homo sapiens) (UniProt O00292). Kind of experiment: LEFTY2 binders on small-molecule microarrays, primary screen, biochemical, small-molecule microarray, 635 nm fluorescence scan (AID 1110). Conditions: LEFTY2 binding, higher = more signal.
Experiment [14] deals with Calmodulin-1 (Homo sapiens) (UniProt P0DP23). Nature of the experiment: CALM1 binders on microarrays, EGTA buffer, profiling panel, biochemical, small-molecule microarray, Cy5-labelled CALM1 (AID 1111).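 Also: labelled calmodulin applied in Tris saline Tween buffer holding calcium plus EGTA and DTT.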 The following applies: Cy5-CALM1 binding fluorescence, higher = more signal.
For experiment [15] the target is unchanged. Kind of experiment: calcium-bound CALM1 binders on microarrays, profiling panel, artefact control for SMM control-protein annotation, biochemical, small-molecule microarray, Cy5-labelled CALM1, plus calcium (AID 1112).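 Also: score merges spot fluorescence with signal to noise from triplicate slides.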 The following applies: Cy5-CALM1 binding fluorescence, higher = more signal.
A short description of experiment [16]: small-molecule microarray binders of probe aWnt5a, primary screen, biochemical, biotinylated probe, 635/667 nm fluorescence (AID 1113).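 Also: score merges 667 nm fluorescence intensity with signal-to-noise per printed feature.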 The following applies: higher = more signal.
The nature of experiment [17]: small-molecule microarray binders of probe aShh, primary screen, biochemical, biotinylated probe, 635/667 nm fluorescence (AID 1114).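 Also: probe is biotin-labelled aShh protein from a stem cell growth factor screen; measures binding of labelled protein to compounds printed on the slide; score merges feature fluorescence at 667 nm with signal-to-noise.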 Conditions: higher = more signal.
Experiment [18] in a line: small-molecule microarray binders of probe aNog, primary screen, biochemical, biotinylated probe, 635/667 nm fluorescence (AID 1115).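 Also: probe is biotinylated aNog protein used at 0.15 µg/mL for 1 h at 4 C; z-score combines 667 nm fluorescence of each spot with its signal to noise.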 Conditions: higher = more signal.
For experiment [19], the target named is Torsin-1A-interacting protein 1 (Homo sapiens) (UniProt Q5JTV8). Nature of the experiment: LAP1 binders from COS7 cell lysate, primary screen, small-molecule microarray, 635/667 nm fluorescence (AID 1116). The following applies: COS7-hLAP1 lysate binding, 635 nm fluorescence, higher = more signal.
Experiment [20] deals with Alpha-bungarotoxin (Bungarus multicinctus) (UniProt P60615). Kind of experiment: alpha-bungarotoxin binders on microarray, profiling panel, artefact control for SMM control protein annotation, biochemical, small-molecule microarray, Alexa647 label, 635/667 nm fluorescence (AID 1117). The following applies: alpha-BTX-A647 binding fluorescence, higher = more signal.

The source made the active and inactive calls.

Sequence of Dickkopf-related protein 1 (Homo sapiens) (O94907 whole entry, looked up): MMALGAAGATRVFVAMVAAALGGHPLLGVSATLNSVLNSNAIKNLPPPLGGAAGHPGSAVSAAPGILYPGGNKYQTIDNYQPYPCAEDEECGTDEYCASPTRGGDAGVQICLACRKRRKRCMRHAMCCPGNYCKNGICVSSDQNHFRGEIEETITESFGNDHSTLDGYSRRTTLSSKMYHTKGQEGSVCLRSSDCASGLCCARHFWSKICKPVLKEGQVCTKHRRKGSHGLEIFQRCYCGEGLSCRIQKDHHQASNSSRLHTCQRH
Sequence of Torsin-1A-interacting protein 1 (Homo sapiens) (Q5JTV8 whole entry, looked up): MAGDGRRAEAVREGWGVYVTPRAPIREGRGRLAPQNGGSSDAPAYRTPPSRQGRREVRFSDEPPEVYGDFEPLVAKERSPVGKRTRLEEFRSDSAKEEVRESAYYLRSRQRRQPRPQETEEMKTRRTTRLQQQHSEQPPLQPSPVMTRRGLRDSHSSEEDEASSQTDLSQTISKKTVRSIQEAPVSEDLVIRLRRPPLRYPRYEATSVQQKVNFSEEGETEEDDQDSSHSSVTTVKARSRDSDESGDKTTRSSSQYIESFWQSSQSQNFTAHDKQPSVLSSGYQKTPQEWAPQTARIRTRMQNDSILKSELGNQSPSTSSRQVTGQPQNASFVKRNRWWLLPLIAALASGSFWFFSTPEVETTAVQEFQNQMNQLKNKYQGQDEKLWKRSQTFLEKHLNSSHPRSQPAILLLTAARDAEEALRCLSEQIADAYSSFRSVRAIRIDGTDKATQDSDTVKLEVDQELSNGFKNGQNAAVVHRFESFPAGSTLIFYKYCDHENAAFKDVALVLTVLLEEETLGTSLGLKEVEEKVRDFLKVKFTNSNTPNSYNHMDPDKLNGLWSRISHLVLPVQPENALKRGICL
Sequence of Alpha-bungarotoxin (Bungarus multicinctus) (P60615 whole entry, looked up): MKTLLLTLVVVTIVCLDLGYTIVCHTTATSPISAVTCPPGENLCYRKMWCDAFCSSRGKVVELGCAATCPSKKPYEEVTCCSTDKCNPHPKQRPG
Sequence of Follistatin-related protein 3 (Homo sapiens) (O95633 whole entry, looked up): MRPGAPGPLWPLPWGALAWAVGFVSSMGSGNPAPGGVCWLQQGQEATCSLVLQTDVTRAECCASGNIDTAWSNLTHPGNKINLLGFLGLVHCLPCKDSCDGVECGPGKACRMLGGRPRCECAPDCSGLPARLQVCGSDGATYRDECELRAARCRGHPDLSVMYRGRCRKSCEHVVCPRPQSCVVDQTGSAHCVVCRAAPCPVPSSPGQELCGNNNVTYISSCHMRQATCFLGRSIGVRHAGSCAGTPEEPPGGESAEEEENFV
Sequence of Left-right determination factor 2 (Homo sapiens) (O00292 whole entry, looked up): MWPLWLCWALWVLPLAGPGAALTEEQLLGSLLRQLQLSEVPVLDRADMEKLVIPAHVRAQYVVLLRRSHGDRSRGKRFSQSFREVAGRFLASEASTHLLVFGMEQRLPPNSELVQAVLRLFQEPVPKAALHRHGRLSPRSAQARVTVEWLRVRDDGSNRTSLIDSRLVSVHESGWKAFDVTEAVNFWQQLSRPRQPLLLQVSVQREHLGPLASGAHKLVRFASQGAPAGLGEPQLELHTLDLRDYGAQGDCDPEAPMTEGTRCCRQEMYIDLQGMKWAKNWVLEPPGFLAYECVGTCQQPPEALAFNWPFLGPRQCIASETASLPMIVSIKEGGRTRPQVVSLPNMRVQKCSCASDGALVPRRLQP
Sequence of Epidermal growth factor receptor (Homo sapiens) (P00533 whole entry, looked up): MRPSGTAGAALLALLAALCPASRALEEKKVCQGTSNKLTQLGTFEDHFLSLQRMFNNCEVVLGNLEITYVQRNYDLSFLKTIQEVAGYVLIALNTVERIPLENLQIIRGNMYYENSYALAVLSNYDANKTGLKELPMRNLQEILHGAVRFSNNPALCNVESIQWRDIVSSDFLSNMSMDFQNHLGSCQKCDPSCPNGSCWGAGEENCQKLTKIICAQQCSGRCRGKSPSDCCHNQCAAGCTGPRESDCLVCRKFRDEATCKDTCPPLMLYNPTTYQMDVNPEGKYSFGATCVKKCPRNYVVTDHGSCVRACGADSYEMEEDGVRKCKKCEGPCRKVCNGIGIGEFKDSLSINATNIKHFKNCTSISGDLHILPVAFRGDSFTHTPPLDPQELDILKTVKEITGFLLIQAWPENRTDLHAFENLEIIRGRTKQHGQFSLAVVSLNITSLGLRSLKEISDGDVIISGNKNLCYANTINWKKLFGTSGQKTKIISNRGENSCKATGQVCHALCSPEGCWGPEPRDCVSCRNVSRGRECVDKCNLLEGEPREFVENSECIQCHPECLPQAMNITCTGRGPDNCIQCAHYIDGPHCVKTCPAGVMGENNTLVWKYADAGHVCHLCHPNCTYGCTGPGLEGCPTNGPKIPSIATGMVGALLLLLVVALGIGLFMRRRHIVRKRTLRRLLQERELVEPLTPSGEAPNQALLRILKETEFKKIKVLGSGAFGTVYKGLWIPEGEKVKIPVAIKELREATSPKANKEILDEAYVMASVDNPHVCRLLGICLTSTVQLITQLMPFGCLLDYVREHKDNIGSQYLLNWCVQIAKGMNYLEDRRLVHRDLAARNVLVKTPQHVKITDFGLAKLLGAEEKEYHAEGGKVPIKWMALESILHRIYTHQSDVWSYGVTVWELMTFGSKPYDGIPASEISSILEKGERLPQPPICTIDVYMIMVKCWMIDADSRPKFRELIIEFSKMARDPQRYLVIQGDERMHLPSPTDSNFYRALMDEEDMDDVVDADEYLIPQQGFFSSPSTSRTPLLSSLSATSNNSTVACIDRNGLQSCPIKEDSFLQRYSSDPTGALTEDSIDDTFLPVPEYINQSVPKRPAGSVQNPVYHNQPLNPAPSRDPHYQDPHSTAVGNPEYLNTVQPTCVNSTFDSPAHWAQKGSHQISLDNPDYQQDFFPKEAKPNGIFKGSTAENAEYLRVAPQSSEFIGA
Sequence of Fibroblast growth factor 10 (Homo sapiens) (O15520 whole entry, looked up): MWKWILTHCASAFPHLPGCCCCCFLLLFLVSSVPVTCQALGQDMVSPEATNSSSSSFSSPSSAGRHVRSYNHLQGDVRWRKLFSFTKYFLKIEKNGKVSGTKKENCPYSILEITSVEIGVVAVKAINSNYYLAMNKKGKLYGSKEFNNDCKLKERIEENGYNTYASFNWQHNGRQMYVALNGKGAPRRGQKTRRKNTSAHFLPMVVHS

`COCCOC(=O)N1C(=O)[C@@]2(c3cc(C#CCNC(N)=O)ccc31)[C@H](c1ccccc1OCCO)N1[C@H](c3ccccc3)[C@H](c3ccccc3)OC(=O)[C@H]1[C@@H]2C(=O)Nc1nc2ccccc2s1`: the composite z-score in experiment [1] came to 0.852; in experiment [2], 0.868; in [3], 1.13; in experiment [5] it was 0.141; in [6] it was 0.218; in experiment [7] it was 0.135. Besides, the composite z-score in experiment [8] is 0.572; in experiment [9] it was 0.505; in experiment [10], 0.887; in experiment [11] it was 0.872; in experiment [13] it was 0.163; in [14], 1.58. For the same compound, the composite z-score in experiment [15] was 1.14; in experiment [16], -0.0758; in [17], 0.284; in [18], 0.561; in experiment [19], 0.745; in experiment [20], 2.51. Moreover, the z-score is -0.349 (inactive) in experiment [4] and 0.048 in experiment [12].

For `CC(C)C[C@@H]1NC(=O)[C@H]2C[C@@H](C(=O)NCCCC[N+](C)(C)C)[C@@H](c3cccc(OCCO)c3)N2C1=O`, the composite z-score in [1] was 0.812; in experiment [2], 0.0877; in experiment [3], -0.409; in [5] it was 0.756; in experiment [6] it was -0.285; in experiment [7] it was 0.0727. Also, the composite z-score in experiment [8] was 0.965; in experiment [9], 1.23; in experiment [10], -0.125; in experiment [11] it was -1.55; in experiment [13], 0.673; in [14] it was -0.144. For the same compound, the composite z-score in experiment [15] is 0.75; in [16], -0.148; in experiment [17] it was -0.0722; in experiment [18] it was 0.327; in experiment [19], 1.19; in [20], -0.491. Besides, the z-score in experiment [4] is -1.02 (inactive); in experiment [12], -1.48.

Regarding `NCCCCCNC(=O)[C@H]1C[C@H]2C(=O)NCC(=O)N2[C@H]1c1ccc(O)cc1`, the composite z-score in [1] came out at 1.02; in [2] it was 0.154; in experiment [3], 0.212; in experiment [5] it was 1.37; in experiment [6], 1.31; in experiment [7], 0.383. Besides, the composite z-score in experiment [8] was determined as 1.07; in [9] it was 1.74; in [10], 0.324; in [11], 0.861; in experiment [13], 1.49; in experiment [14] it was 1.53. Also, the composite z-score in experiment [15] was 0.954; in experiment [16], -0.0981; in [17], -0.206; in experiment [18] it was -0.216; in experiment [19] it was 0.712; in [20], 2.71. Besides, the z-score in [4] was -0.25 (inactive); in [12], 0.245.

Take `C/C=C/[C@@H](CCn1cc(CCO[Si](C(C)C)(C(C)C)C(C)C)nn1)[Si](C)(C)c1ccc(OC)cc1`: the composite z-score is -0.82 in experiment [1]; -0.941 in experiment [2]; -0.34 in experiment [3]; -1.03 in experiment [5]; -0.918 in experiment [6]; -2.01 in [7]. In addition, the composite z-score was -1.72 in experiment [8]; -1.03 in [9]; 1.01 in experiment [10]; -0.77 in experiment [11]; -0.426 in experiment [13]; -2.98 in [14]. Moreover, the composite z-score in [15] is -2.87; in [16], -0.182; in [17], -0.323; in experiment [18] it was -0.866; in experiment [19], -0.24; in experiment [20], -1.25. Also, the z-score was -2.83 (inactive) in experiment [4] and -0.918 in [12].

For the compound `COc1ccc([Si](C)(C)[C@H]2[C@H](CC(=O)N(CCO)Cc3ccccc3)O[C@@]3(C(=O)N(Cc4cccc(N5C(=O)COc6ccccc65)c4)c4ccccc43)[C@@H]2C)cc1`, the composite z-score is 1.29 in experiment [1]; -0.209 in experiment [2]; 0.202 in [3]; 0.963 in [5]; 0.183 in experiment [6]; 0.456 in [7]. Besides, the composite z-score in experiment [8] is 0.628; in experiment [9] it was 0.506; in [10] it was 0.702; in experiment [11], -0.591; in experiment [13], 0.962; in [14] it was -0.13. For the same compound, the composite z-score in experiment [15] was -0.408; in [16], -0.203; in experiment [17], 0.564; in [18] it was 0.389; in [19], 0.836; in [20], 1.57. The values for the z-score in experiment [4] and in experiment [12] were -2.08 (inactive) and -3.88, respectively.

`CC(C)[C@@H](C(=O)O)n1cc(-c2ccccn2)nn1`: the composite z-score is -0.0369 in [1]; 0.98 in experiment [2]; 0.33 in [3]; 0.0739 in experiment [5]; 0.428 in [6]; 0.278 in experiment [7]. For the same compound, the composite z-score amounted to 0.0231 in experiment [8]; 0.418 in experiment [9]; 0.805 in [10]; 0.465 in [11]; 0.249 in experiment [13]; 0.51 in experiment [14]. The composite z-score in [15] was 0.556; in [16] it was -0.0216; in experiment [17] it was 0.0039; in [18], -0.195; in experiment [19] it was 0.539; in experiment [20], 0.703. Further, the z-score was -0.015 (inactive) in [4] and -0.187 in experiment [12].
